This is part of a sample that, as a whole, favours compounds with a hit. Of some 83,000 tested, about 20% had one in any assay.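 Activity criterion: percent growth below 10, measured after cells in 96-well plates were exposed to a single compound concentration for 48 hours.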 A number with no mark means an inactive call. Active and inactive are the calls of the source.

Results on 13 compounds are retold here after PubChem BioAssay (NCI).

Some test systems named below: SK-MEL-2 melanoma; EKVX NSCLC; SN12C renal; UO-31 renal; TK-10 renal; ACHN renal; CAKI-1 renal; A498 renal; CCRF-CEM leukemia; MOLT-4 leukemia.
Holding throughout (experiment): NCI-60 one-dose screen, 48 h (100 = growth as untreated, 0 = no growth, -100 = all killed)
Common to all, as to conditions: 10 µM unless noted

In the case of `COc1ccc(/C=N/NC(=O)CSc2nc(-c3cnccn3)cc(-c3cccs3)c2C#N)cc1`, the growth in the test with SK-MEL-2 melanoma was 89%; in the test with EKVX NSCLC it was 78.2%; in the test with SN12C renal, 64%; in the test on UO-31 renal, 101%; in the test on TK-10 renal, 98.7%; in the test on ACHN renal, 74%. The growth was 48.3% in the test on CAKI-1 renal, 79% in the test with A498 renal, 86.1% with CCRF-CEM leukemia and 73.8% with MOLT-4 leukemia.
Regarding `Cc1ccc2c(n1)C(=O)C(Cl)=C(Nc1cccc(C(F)(F)F)c1)C2=O`, the growth with SK-MEL-2 melanoma was 99.7%; with EKVX NSCLC, 58.1%; in the test on SN12C renal, 85.8%; in the test on UO-31 renal, -67.7% (active); in the test with TK-10 renal, 127%; with ACHN renal, -96.2% (active). For the same compound, the growth in the test with CAKI-1 renal is 81.8%; in the test with A498 renal, 86%; with CCRF-CEM leukemia, 4.32% (active); with MOLT-4 leukemia, 6.52% (active).
With `O=C(NCCNc1cc(-c2cn(-c3ccccc3)nc2-c2cccc(O)c2)ccn1)Nc1cc(C(F)(F)F)cc(C(F)(F)F)c1`, the growth was 93.7% in the test with SK-MEL-2 melanoma; 90.6% in the test with EKVX NSCLC; 95.5% in the test on SN12C renal; 77.1% in the test with UO-31 renal; 94.4% in the test with TK-10 renal; 96.9% in the test with ACHN renal. Further, the growth in the test on CAKI-1 renal was 88.9%; in the test with A498 renal, 76.6%; with CCRF-CEM leukemia, 101%; with MOLT-4 leukemia, 84.9%.
Regarding `Cc1[nH]c(C(=O)Nc2ccccc2OCc2cccc(C(=O)NC3CCNC3)c2)c(Cl)c1Cl` (stereo not given), the growth is 101% with SK-MEL-2 melanoma; 79.6% with EKVX NSCLC; -33.5% (active) in the test with SN12C renal; 84.9% with UO-31 renal; 101% with TK-10 renal; 74.9% in the test with ACHN renal. The growth is 27.5% in the test on CAKI-1 renal, 79.7% with A498 renal, 6.3% (active) with CCRF-CEM leukemia and 1.73% (active) in the test on MOLT-4 leukemia.
For `CN1CCN(Cc2ccc(NC(=O)c3cncc(C#Cc4cnc5ccc(N6CCOCC6)nn45)c3)cc2C(F)(F)F)CC1`, the growth with SK-MEL-2 melanoma was -88.3% (active); with EKVX NSCLC it was -47.5% (active); in the test on SN12C renal it was -22.1% (active); with UO-31 renal, -81.2% (active); in the test with TK-10 renal, -64.3% (active); with ACHN renal it was -97.8% (active). Further, the growth with CAKI-1 renal is -50.3% (active); in the test with A498 renal, -94.3% (active); with CCRF-CEM leukemia it was -2.39% (active); in the test with MOLT-4 leukemia, 0.376% (active).
Take `CN(C)c1cccc2c(S(=O)(=O)Nc3cccc(-c4csc(NC(=O)CCCCCN5CCN(CCO)CC5)n4)c3)cccc12`: the growth in the test with SK-MEL-2 melanoma was 99.7%; with EKVX NSCLC it was 85%; in the test with SN12C renal it was 80.1%; with UO-31 renal, 86.4%; with TK-10 renal it was 120%; in the test on ACHN renal, 96.9%. The growth in the test on CAKI-1 renal was 86.1%; in the test with A498 renal, 101%; with CCRF-CEM leukemia it was 72.8%; with MOLT-4 leukemia, 47.5%.
Consider `Cc1csc(/N=C(N)/N=C(\N)c2cccc(C#N)c2)n1`, for which the growth was 47.8% in the test on SK-MEL-2 melanoma; 82.8% in the test with EKVX NSCLC; 92.3% with SN12C renal; 76.3% in the test with UO-31 renal; 168% with TK-10 renal; 84.9% with ACHN renal. The growth with CAKI-1 renal is 53.9%; with A498 renal, 69.4%; in the test on CCRF-CEM leukemia, 82.7%; with MOLT-4 leukemia, 85.6%.
Take `C#CCN(C)CCCOc1ccc(NC(=O)CCCCCCCCC(=O)NO)cc1Cl`: the growth was 96.7% in the test on SK-MEL-2 melanoma; 68.8% in the test with EKVX NSCLC; 95.9% in the test on SN12C renal; 51.7% with UO-31 renal; 63.1% with TK-10 renal; 80.4% in the test on ACHN renal. For the same compound, the growth in the test on CAKI-1 renal is 78.6%; in the test on A498 renal it was 81.1%; in the test with CCRF-CEM leukemia, 30.5%; with MOLT-4 leukemia, 43.2%.
As for `O=S(=O)(Oc1ccc(-c2cn3ccsc3n2)cc1)c1cccc(C(F)(F)F)c1`, the growth in the test with SK-MEL-2 melanoma was 101%; with EKVX NSCLC it was 94.3%; with SN12C renal it was 104%; with UO-31 renal it was 93.1%; with TK-10 renal, 98.7%; with ACHN renal, 98.4%. Moreover, the growth with CAKI-1 renal was 89.9%; with A498 renal, 86.8%; in the test with CCRF-CEM leukemia, 100%; in the test with MOLT-4 leukemia it was 97.6%.
As to `COc1ccc(CC(C)=C(c2ccc(OCCN3CCCC3)cc2)c2ccc(OCCN3CCCC3)cc2)cc1`, the growth was -91.8% (active) in the test with SK-MEL-2 melanoma; -90.8% (active) in the test on EKVX NSCLC; -82.9% (active) with SN12C renal; -94.9% (active) in the test on UO-31 renal; -94.4% (active) in the test with TK-10 renal; -96% (active) with ACHN renal. Further, the growth with CAKI-1 renal was -89.1% (active); in the test on A498 renal it was -87.5% (active); in the test with CCRF-CEM leukemia, -40.8% (active); in the test with MOLT-4 leukemia, -60.3% (active).
Turning to `Cn1cc(-c2nnc(N)nc2-c2c[nH]c3ccc(Br)cc23)c2cc(Br)ccc21`, the growth in the test on SK-MEL-2 melanoma was 110%; in the test on EKVX NSCLC it was 103%; in the test with SN12C renal, 110%; with UO-31 renal it was 84.2%; with TK-10 renal it was 78.7%; in the test on ACHN renal it was 94.7%. Moreover, the growth in the test with CAKI-1 renal is 85.9%; in the test with A498 renal it was 93.6%; in the test on CCRF-CEM leukemia, 108%; in the test on MOLT-4 leukemia, 107%.
For `O=C1Nc2ccccc2/C1=N\c1nnc(-c2ccccc2)o1`, the growth is 96.4% with SK-MEL-2 melanoma; 67.9% in the test with EKVX NSCLC; 104% with SN12C renal; 75.5% in the test with UO-31 renal; 224% in the test with TK-10 renal; 88.2% in the test with ACHN renal. Moreover, the growth in the test on CAKI-1 renal is 88.2%; in the test on A498 renal it was 90.7%; in the test with CCRF-CEM leukemia it was 96.2%; in the test with MOLT-4 leukemia it was 96.7%.
On to `O=C1[C@H]2Cc3c([nH]c4ccccc34)[C@H](c3ccc(Br)cc3)N2C(=O)CN1C1CCN(CC2CCCCC2)CC1`, for which the growth with SK-MEL-2 melanoma was 109%; in the test on EKVX NSCLC it was 83.8%; in the test with SN12C renal it was 73.7%; in the test with UO-31 renal, 45.3%; with TK-10 renal, 121%; with ACHN renal it was 80.4%. Besides, the growth in the test on CAKI-1 renal was 52.8%; in the test on A498 renal, 79.3%; with CCRF-CEM leukemia it was 49.1%; in the test on MOLT-4 leukemia, 38.5%.
